A short description of assay [1]: Caspase-3/7 induction in HepG2 cells by small molecules, qHTS assay (AID 1346978). Also: nearly all actives have a fitted effect of over 15% in size. Also: potency is read from the fitted curve at half-maximal effect. The gist of the method:
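Wild-type HepG2 cells (2,000/well) were settled 5 h at 37 C, 5% CO2, then exposed to compounds in DMSO for 17 h. Caspase-3/7 activity was read by luminescence 30 min after adding Caspase-Glo 3/7 reagent at room temperature.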

Assay [2] in a line: Caspase-3/7 induction in CHO-K1 cells by small molecules, qHTS cell viability counter screen (AID 1346979). Also: nearly all actives have a fitted effect of over 35% in size. Also: potency is read from the fitted curve at half-maximal effect. The gist of the method:
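In the same wells as the caspase read, viability of compound-treated wild-type CHO-K1 cells was assessed using CellTiter-Fluor, added after 16hr at 37C and measured by fluorescence following 1hr further incubation.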
(Quantitative high-throughput screening tests each substance at several concentrations.)

Assay [3] in a line: Caspase-3/7 induction in CHO-K1 cells by small molecules, qHTS assay (AID 1346980). Also: nearly all actives have a fitted effect of over 15% in size. The gist of the method: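 Wild-type cells were seeded at 1,500 per well and settled 5 hr at 37 C, 5% CO2, then exposed to DMSO-dissolved compounds for 17 hr. Caspase-Glo 3/7 reagent was added, and luminescence was read after 30min at room temperature.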
The target in assay [4] is Nuclear receptor subfamily 1 group I member 2 (Homo sapiens) (UniProt O75469). Nature of the assay: Human pregnane X receptor (PXR) small molecule agonists, qHTS assay (AID 1346982). Also: nearly all actives have a fitted effect of over 35% in size. Also: potency is read from the fitted curve at half-maximal effect. The gist of the method:
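Agonist mode qHTS: PXR-Luc HepG2 cells plated 5 hr before DMSO-dissolved compounds were pinned in, cultured 24 hr at 37 C, 5% CO2; ONE-Glo luminescence readout.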

Assay [5] deals with Cytochrome P450 2C19 (Homo sapiens) (UniProt P33261). Nature of the assay: Cytochrome P450 Family 2 Subfamily C Member 19 (CYP2C19) small molecule antagonists: luciferase reporter qHTS assay (AID 1671197). Also: nearly all actives have a fitted effect of over 65% in size. Also: potency is read from the fitted curve at half-maximal effect. The gist of the method: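 Quantitative high-throughput screen of the Tox21 library using CYP2C19 with proluciferin substrate. Reaction: NADPH regeneration, 37C, 1 h, after 10 min compound preincubation at room temperature. Readout: luminescence.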
Cytochrome P450 2C19 (Homo sapiens), sequence (P33261 whole entry, looked up): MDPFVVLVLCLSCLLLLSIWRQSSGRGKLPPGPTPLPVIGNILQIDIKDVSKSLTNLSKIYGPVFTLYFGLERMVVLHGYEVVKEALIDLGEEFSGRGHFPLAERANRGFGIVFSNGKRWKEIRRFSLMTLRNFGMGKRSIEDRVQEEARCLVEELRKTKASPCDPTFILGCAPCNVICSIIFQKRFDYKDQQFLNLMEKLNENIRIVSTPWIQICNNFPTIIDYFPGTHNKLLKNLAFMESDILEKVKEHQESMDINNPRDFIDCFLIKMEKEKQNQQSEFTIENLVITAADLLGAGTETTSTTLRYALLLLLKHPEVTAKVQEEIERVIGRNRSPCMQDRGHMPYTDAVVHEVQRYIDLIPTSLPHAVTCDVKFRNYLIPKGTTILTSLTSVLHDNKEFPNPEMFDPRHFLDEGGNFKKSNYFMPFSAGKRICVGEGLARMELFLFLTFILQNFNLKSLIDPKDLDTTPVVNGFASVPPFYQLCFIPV
(In general: A reporter such as luciferase makes a cellular process visible.)

The nature of assay [6]: Caspase-3/7 induction in HepG2 cells by small molecules, qHTS cell viability counter screen (AID 1346981). Also: nearly all actives have a fitted effect of over 30% in size. Also: potency is read from the fitted curve at half-maximal effect. The gist of the method:
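Steps: seed 2,000 HepG2 cells per well; incubate 5 hr at 37 C; pin-add compounds in DMSO; incubate 16 hr; add CellTiter-Fluor; after 1 hr at 37 C and 5% CO2, read fluorescence.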

The target of assay [7] is Cytochrome P450 2D6 (Homo sapiens) (UniProt P10635). Nature of the assay: Cytochrome P450 Family 2 Subfamily D Member 6 (CYP2D6) small molecule antagonists: luciferase reporter qHTS assay (AID 1671196). Also: nearly all actives have a fitted effect of over 50% in size. Also: potency is read from the fitted curve at half-maximal effect. The gist of the method: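 P450-Glo format: CYP2D6 converts a proluciferin substrate to luciferin in an NADPH-driven reaction lasting 1 h at room temperature. Light output, proportional to CYP2D6 activity, reflects interference by test chemicals.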
Cytochrome P450 2D6 (Homo sapiens), sequence (P10635 whole entry, looked up): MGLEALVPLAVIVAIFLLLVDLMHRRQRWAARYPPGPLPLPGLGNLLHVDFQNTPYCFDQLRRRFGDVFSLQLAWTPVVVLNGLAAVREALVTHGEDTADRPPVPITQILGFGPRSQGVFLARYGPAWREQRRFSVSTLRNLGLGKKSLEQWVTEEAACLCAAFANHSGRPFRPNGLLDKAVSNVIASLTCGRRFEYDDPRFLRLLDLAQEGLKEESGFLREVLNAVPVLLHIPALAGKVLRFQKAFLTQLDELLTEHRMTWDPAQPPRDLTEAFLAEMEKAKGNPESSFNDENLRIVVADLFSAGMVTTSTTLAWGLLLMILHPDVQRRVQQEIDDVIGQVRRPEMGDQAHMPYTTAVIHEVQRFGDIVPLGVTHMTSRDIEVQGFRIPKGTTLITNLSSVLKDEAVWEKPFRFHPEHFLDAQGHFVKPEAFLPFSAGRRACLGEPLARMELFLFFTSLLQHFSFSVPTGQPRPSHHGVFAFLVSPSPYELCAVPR

Assay [8] has as its target Nuclear receptor subfamily 1 group I member 2 (Rattus norvegicus) (UniProt Q9R1A7). Nature of the assay: Rat pregnane X receptor (rPXR) activation by small molecules, qHTS assay (AID 1346983). Also: nearly all actives have a fitted effect of over 20% in size. Particulars: rPXR luciferase reporter cells, One-Glo luminescence, 24 h; active compounds read high. The gist of the method: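 Cell-based rPXR luciferase reporter assay, 2,000 cells per well, rested 5hr at 37 C before compound addition in DMSO, then 24 hr at 37 C. One-Glo reagent was added and luminescence read after 30 min at room temperature.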

Assay [9] deals with Nuclear receptor subfamily 1 group I member 2 (Homo sapiens) (UniProt O75469). Nature of the assay: Human pregnane X receptor (PXR) activation by small molecules, qHTS assay (AID 1346985). Also: nearly all actives have a fitted effect of over 40% in size. Also: potency is read from the fitted curve at half-maximal effect. The gist of the method: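 DPX-2 cells (HepG2 co-transfected with a PXR response element and a CYP3A4-promoter luciferase construct) were seeded at 2,000 per well, rested 5 hr at 37C, then exposed to DMSO-dissolved compounds for 24 hr. Activation was read as luciferase luminescence.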
Nuclear receptor subfamily 1 group I member 2 (Homo sapiens), sequence (O75469 whole entry, looked up): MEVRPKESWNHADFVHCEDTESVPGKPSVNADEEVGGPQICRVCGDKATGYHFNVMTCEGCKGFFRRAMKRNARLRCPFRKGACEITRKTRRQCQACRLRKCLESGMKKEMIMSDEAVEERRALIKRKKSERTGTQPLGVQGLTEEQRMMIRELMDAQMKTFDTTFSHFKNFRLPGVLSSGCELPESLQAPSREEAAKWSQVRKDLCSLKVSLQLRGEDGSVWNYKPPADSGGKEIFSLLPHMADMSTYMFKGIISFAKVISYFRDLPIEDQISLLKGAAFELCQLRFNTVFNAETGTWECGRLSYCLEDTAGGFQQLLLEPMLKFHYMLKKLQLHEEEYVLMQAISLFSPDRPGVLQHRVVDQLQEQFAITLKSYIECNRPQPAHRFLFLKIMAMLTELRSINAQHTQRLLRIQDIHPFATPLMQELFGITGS

Assay [10] shares this target. Nature of the assay: CYP3A4 induction through human pregnane X receptor (PXR) by small molecules, qHTS assay (AID 1346984). Also: nearly all actives have a fitted effect of over 40% in size. The gist of the method:
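Steps: seed DPX-2 cells, 5 hr at 37C; pin-transfer compounds; 24 hr at 37C; add Luciferin-IPA (3uM final), 3 hr at 37C; add One-Glo, 30 min RT; read luminescence.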

Structures are written as SMILES. “And” between values parts separate entries of the source, which are not always exact repeats. Identical values can stand only once. Values without a mark were called inactive. Inconclusive results are not listed. The source made the active and inactive calls. Calls follow the shape of the dose curve; as a rule, active = well fitted curve in the direction sought with a large enough effect in the repeat runs; inconclusive = weak or mixed curves; inactive = no such curve, though single readings can be large; an effect the other way counts as inactive or inconclusive.
% is scaled to controls: 0 for no effect and ±100 for the full control effect.

Nuclear receptor subfamily 1 group I member 2 (Rattus norvegicus), sequence (Q9R1A7 whole entry, looked up): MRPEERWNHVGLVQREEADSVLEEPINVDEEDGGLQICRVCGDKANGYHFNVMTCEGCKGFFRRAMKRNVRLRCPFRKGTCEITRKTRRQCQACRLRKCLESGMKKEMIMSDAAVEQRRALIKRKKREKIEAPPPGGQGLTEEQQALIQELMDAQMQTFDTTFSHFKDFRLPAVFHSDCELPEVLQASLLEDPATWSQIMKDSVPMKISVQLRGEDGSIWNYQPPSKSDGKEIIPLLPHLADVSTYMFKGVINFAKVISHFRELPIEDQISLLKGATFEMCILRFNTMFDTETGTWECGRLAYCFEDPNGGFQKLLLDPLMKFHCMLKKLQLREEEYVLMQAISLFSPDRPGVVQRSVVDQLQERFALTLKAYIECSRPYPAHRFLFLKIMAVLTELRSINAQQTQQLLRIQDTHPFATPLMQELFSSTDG

On to `CN(C)CCN1CCN(c2cccc(Cl)c2)C1=O`, for which the Potency result in [1], in assay [2], in assay [3], in assay [4] and in assay [5] was “inactive” in each case.

Regarding `CC(C)(C)c1ccc(C(O)CCCN2CCC(C(O)(c3ccccc3)c3ccccc3)CC2)cc1` (configuration not stated), the Potency in assay [1] and in assay [2] was 11.9 µM (active) throughout. The Potency entry in [4] and in assay [5] was “inactive” in each case.

With `CC(C)CCOC(=O)/C=C/c1ccccc1`, the Potency entry in [1], in assay [2], in assay [6], in [4] and in assay [7] was “inactive” in each case. For the same compound, the Potency in assay [5] was 63.5 µM (active).

Turning to `CC(C)=CCC1=C(O)c2ccccc2C(=O)C1=O`, the Potency entry in assay [1] was “inactive”. The Potency in assay [2] was 30.5 µM (active); in assay [6] it was 60.8 µM (active); in assay [4], 19.2 µM (active); in assay [7] it was 44.6 µM (active).

Take `O=C1C(c2[nH]c3ccc(S(=O)(=O)O)cc3c2O)=Nc2ccc(S(=O)(=O)O)cc21`: the Potency result in assay [1], in assay [2] and in assay [4] was “inactive” in each case. The Potency in assay [7] is 63.3 µM (active); in [5] it was 79.6 µM (active).

Consider `CC1(C)CCC[C@]2(C)[C@H]3CC(=O)O[C@]3(C)CC[C@@H]12`, for which the Potency result in [1] and in assay [2] was “inactive” each time. Moreover, the Potency in [4] was 30.6 µM (active).

Turning to `Cc1c(C)c([N+](=O)[O-])c(C(C)(C)C)c([N+](=O)[O-])c1C`, the Potency result in [1], in assay [2], in assay [6] and in assay [7] was “inactive” in each case. The Potency in [5] was 28.3 µM (active).

Regarding `[Cl][Pt-2]([Cl])([Cl])[Cl]`, the Potency result in [1], in assay [3], in [6] and in assay [4] was “inactive” in each case. In addition, the Potency was 40.1 µM (active) in assay [7] and 22.6 µM (active) in [5].

Regarding `O=C1CCc2cc(OCCCCc3nnnn3C3CCCCC3)ccc2N1`, the Potency entry in [1], in [3], in [6], in assay [7] and in assay [5] was “inactive” throughout. Moreover, the Potency in assay [4] is 13.3 µM (active).

As for `c1ccc(SSc2ccccc2)cc1`, the Potency entry in [1], in [3] and in assay [6] was “inactive” in each case. Moreover, the Potency in assay [4] was 27.5 µM (active); in assay [5], 22.6 µM (active).

On to `Cc1cc(C(C#N)c2ccc(Cl)cc2)c(Cl)cc1NC(=O)c1cc(I)cc(I)c1O` (configuration not stated), for which the Potency result in assay [1], in assay [3], in assay [9] and in assay [7] was “inactive” each time. In addition, the max activation in assay [8] was -15.9%. Moreover, the Potency in [5] is 8.71 µM (active).

Consider `Sc1nc2ccccc2s1`, for which the Potency entry in [1] and in [6] was “inactive” each time. Also, the Potency in assay [4] was 54.5 µM (active); in [5], 7.96 µM (active).

Turning to `C#C[C@]1(OC(C)=O)CC[C@H]2[C@@H]3CCC4=C/C(=N/O)CC[C@@H]4[C@H]3CC[C@@]21CC`, the Potency entry in assay [1] and in assay [6] was “inactive” each time. For the same compound, the Potency was 29.8 µM (active) in assay [4], 7.94 µM (active) in assay [9], 27.5 µM (active) in assay [7] and 4.36 µM (active) in assay [5].

With `COc1ccc2cc1Oc1ccc(cc1)C[C@H]1c3c(cc4c(c3Oc3cc5c(cc3OC)CCN(C)[C@@H]5C2)OCO4)CCN1C`, the Potency in [2] was 29.8 µM (active); in assay [6] it was 26.6 µM (active); in [4] it was 9.44 µM (active); in assay [7], 15.5 µM (active). The Potency result in [3] was “inactive”. For the same compound, the max activation in [8] is -17.4%.

In the case of `O=C(Nc1ccc2c(O)c(N=Nc3ccc(N=Nc4ccc(S(=O)(=O)O)cc4)cc3)c(S(=O)(=O)O)cc2c1)c1ccccc1`, the Potency in assay [2] was 15.4 µM (active); in [6], 24.3 µM (active). The Potency entry in [3] and in assay [4] was “inactive” in each case.

For the compound `CCCCCCCCCCCCCC[N+](C)(C)C`, the Potency was 59.1 µM (active) and 38.5 µM (active) in assay [2]; 61.1 µM (active) in [6]; 63.2 µM (active) in assay [5]. Besides, the Potency entry in assay [3], in assay [4] and in assay [9] was “inactive” throughout. In assay [8], the max activation is -17%.

On to `C=CC(=O)OCCOC(=O)C=C`, for which the Potency result in assay [1], in assay [3], in assay [6], in assay [4], in assay [7] and in assay [5] was “inactive” in each case.

With `OC12N=C(c3ccccc3)SC1Cc1cc(Cl)ccc12` (configuration not stated), the Potency entry in assay [1] and in assay [3] was “inactive” throughout. Further, the Potency in [4] is 10.9 µM (active); in [5], 0.126 µM (active).

In the case of `C#C[C@]1(O)CC[C@H]2[C@@H]3[C@H](C)CC4=C(CCC(=O)C4)[C@H]3CC[C@@]21C`, the Potency result in assay [1], in [3], in assay [6], in assay [9] and in assay [7] was “inactive” in each case. In addition, the Potency in assay [5] was 3.89 µM (active).

In the case of `O=[N+]([O-])c1cccc(C(F)(F)F)c1`, the Potency entry in assay [2], in assay [3], in assay [6], in [4], in [7] and in [5] was “inactive” each time.

On to `CC(C(=O)O)c1ccc2c(c1)[nH]c1ccc(Cl)cc12` (configuration not stated), for which the Potency entry in assay [1], in [3], in assay [6], in [4], in assay [9] and in assay [7] was “inactive” each time. The Potency result in assay [5] is “inactive”. In addition, the max activation in assay [8] was -1.86%.

In the case of `CCOc1ccc2ccccc2c1C(=O)N[C@@H]1C(=O)N2[C@@H]1SC(C)(C)[C@@H]2C(=O)O`, the Potency entry in assay [2], in assay [3], in assay [6], in [4], in assay [10] and in assay [9] was “inactive” throughout. In assay [7], the Potency result was “inactive”. Also, in [8], the max activation is -0.231%.

Turning to `O=c1c(O)c(-c2ccc(O)cc2O)oc2cc(O)cc(O)c12`, the Potency entry in [1] and in assay [5] was “inactive” each time.

For the compound `O=S(=O)(O)c1ccccc1/C=C/c1ccc(-c2ccc(/C=C/c3ccccc3S(=O)(=O)O)cc2)cc1`, the Potency entry in [1], in assay [4], in [7] and in [5] was “inactive” throughout.

With `CCC(CC)(CC(=O)Nc1cccc(/C=C/c2nc(C3CCC3)cs2)c1)C(=O)O`, the Potency entry in assay [1], in [3], in [10] and in [7] was “inactive” in each case. In addition, the Potency in assay [4] was 23.7 µM (active).

On to `Cc1ccc(C)cc1`, for which the Potency entry in [2], in [3], in [6], in assay [4] and in assay [7] was “inactive” in each case.

For the origin of these results see PubChem BioAssay (Tox21).
